Reference: PubChem BioAssay (Tox21)
Records with an inconclusive call do not appear. Entries that show only a call come without a potency. Calls of active or inactive are those of the source. The call rests on the fitted dose curve; in most records, active means well fitted cell-killing curve with a large enough effect in the repeat runs; inconclusive means weak or mixed curves, or effect the other way; inactive means flat fitted curve, though single readings scatter.

Assay: cAMP Responsive Elements (CRE) small molecule antagonists, cell-based qHTS assay: qHTS cell viability counter screen (AID 2060913); further: nearly all actives have a fitted effect of over 40% in size
Conditions: CRE-bla HEK293T viability, CellTiter-Glo luminescence, 5 h; series mostly up to 92.4 µM
Summary of the method: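 Viability of NKH477-stimulated (0.25 uM final) CRE-bla HEK293T cells is measured by CellTiter-Glo luminescence following 3 hrs compound exposure at 37 C.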

Row | Structure (SMILES) | Potency | viability change, negative = cytotoxic
1 | O=C(O)CNC(=O)c1ccc(CO)o1 | inactive | 
2 | NC(N)=NC(N)=NCCc1ccccc1 | inactive | 
3 | CNc1ccccc1 | inactive | 
4 | CCC(=O)OC(=O)CC | inactive | 
5 | CCOC(=O)C(C)Oc1ccc(Oc2cnc3cc(Cl)ccc3n2)cc1 (stereo not drawn) | inactive | 
6 | CC(O)C#CC(C)O (stereo not drawn) | inactive | 
7 | Nc1nc2ncc(CNc3ccc(C(=O)N[C@@H](CCC(=O)O)C(=O)O)cc3)nc2c(=O)[nH]1 | inactive | 
8 | O=C1c2cccc(O)c2C(=O)c2c(O)cccc21 | inactive | 
9 | CC(=O)C(=O)CC(C)C | inactive | 
10 | CC1CCCCC1 | inactive | 
11 | C=C(C)[C@@H]1CC=C(C)C(=O)C1 | inactive | 
12 | CN(C)CCn1nnnc1SCC1=C(C(=O)O)N2C(=O)[C@@H](NC(=O)Cc3csc(N)n3)[C@H]2SC1 | inactive | 
13 | CCNc1cc(O)ccc1C | inactive | 
14 | CC(C)CCOCCC(C)C | inactive | 
15 | CCCCOCCOC(=O)COc1cc(Cl)c(Cl)cc1Cl | inactive | 
16 | CCOC(=O)C(C)Oc1ccc(Oc2nc3ccc(Cl)cc3o2)cc1 (stereo not drawn) | inactive | 
17 | CC1COc2ccccc2N1C(=O)C(Cl)Cl (stereo not drawn) | inactive | 
18 | OCCN1CN(CCO)CN(CCO)C1 | inactive | 
19 | Nc1c2ccccc2nc2ccccc12 | inactive | 
20 | Cc1cc(O)c(C(C)C)cc1Cl | inactive | 

Row | Structure (SMILES) | Potency | viability change, negative = cytotoxic
21 | C=C(C)C(=O)OCCO | inactive | 
22 | Cc1cccc2sc(N)nc12 | inactive | 
23 | OCCCCCCO | inactive | 
24 | S=C([S-])NCCNC(=S)[S-].S=C([S-])NCCNC(=S)[S-].[Mn+2].[Zn+2] | inactive | 
25 | CC(C)(CO)C(O)C(=O)NCCCO (stereo not drawn) | inactive | 
26 | CC(C)C1=CC2=CC[C@@H]3[C@](C)(CCC[C@@]3(C)C(=O)O)[C@H]2CC1 | inactive | 
27 | CCc1cccc(CC)c1NC(=O)C(=O)O | inactive | 
28 | CCN(CC)C(=O)N1CCN(C)CC1 | inactive | 
29 | CCCCCCCCO | inactive | 
30 | CC/C=C\CCOC(C)=O | inactive | 
31 | Cn1ccc2cc3c(cc21)CCN3C(=O)Nc1cccnc1 |  | -0.701% [at 18.9 µM] (inactive)
32 | C/C=C/C(=O)CCCC | inactive | 
33 | O=C(O)CN(CC(=O)O)CC(=O)O | inactive | 
34 | CC(=O)OC(C)C[N+](C)(C)C (stereo not drawn) | inactive | 
35 | O=C(O)CN(CCN(CC(=O)O)CC(=O)O)CCN(CC(=O)O)CC(=O)O |  | 8.32% [at 18.9 µM] (inactive)
36 | C=CCOC(=O)/C=C\C(=O)OCC=C | inactive | 
37 | CN(C)CCN1CCOCC1 | inactive | 
38 | CC(C)=CCCC(C)CCO (stereo not drawn) | inactive | 
39 | Cc1ccnc2ccccc12 | inactive | 

Assay: cAMP Responsive Elements (CRE) small molecule agonists, cell-based qHTS assay: qHTS cell viability counter screen (AID 2060914); further: nearly all actives have a fitted effect of over 50% in size
Conditions: CRE-bla HEK293T viability, CellTiter-Glo luminescence, 5 h; series mostly up to 92.4 µM
Summary of the method: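 In the same wells as the reporter read, viability of CRE-bla HEK 293T cells was quantified by CellTiter-Glo luminescence after a 3 h compound exposure.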

Row | Structure (SMILES) | Potency | activity change, negative = cytotoxicity
40 | O=C(O)CNC(=O)c1ccc(CO)o1 | inactive | 
41 | NC(N)=NC(N)=NCCc1ccccc1 | inactive | 
42 | CNc1ccccc1 | inactive | 
43 | CCC(=O)OC(=O)CC | inactive | 
44 | CCOC(=O)C(C)Oc1ccc(Oc2cnc3cc(Cl)ccc3n2)cc1 (stereo not drawn) | inactive | 
45 | CC(O)C#CC(C)O (stereo not drawn) | inactive | 
46 | Nc1nc2ncc(CNc3ccc(C(=O)N[C@@H](CCC(=O)O)C(=O)O)cc3)nc2c(=O)[nH]1 | inactive | 
47 | O=C1c2cccc(O)c2C(=O)c2c(O)cccc21 | inactive | 
48 | CC(=O)C(=O)CC(C)C | inactive | 
49 | CC1CCCCC1 | inactive | 
50 | C=C(C)[C@@H]1CC=C(C)C(=O)C1 | inactive | 
51 | CN(C)CCn1nnnc1SCC1=C(C(=O)O)N2C(=O)[C@@H](NC(=O)Cc3csc(N)n3)[C@H]2SC1 | inactive | 
52 | CCNc1cc(O)ccc1C | inactive | 
53 | CC(C)CCOCCC(C)C | inactive | 
54 | CCCCOCCOC(=O)COc1cc(Cl)c(Cl)cc1Cl | inactive | 
55 | CCOC(=O)C(C)Oc1ccc(Oc2nc3ccc(Cl)cc3o2)cc1 (stereo not drawn) | inactive | 
56 | CC1COc2ccccc2N1C(=O)C(Cl)Cl (stereo not drawn) | inactive | 
57 | OCCN1CN(CCO)CN(CCO)C1 | inactive | 
58 | Nc1c2ccccc2nc2ccccc12 | inactive | 
59 | Cc1cc(O)c(C(C)C)cc1Cl | inactive | 

Row | Structure (SMILES) | Potency | activity change, negative = cytotoxicity
60 | C=C(C)C(=O)OCCO | inactive | 
61 | Cc1cccc2sc(N)nc12 | inactive | 
62 | OCCCCCCO | inactive | 
63 | S=C([S-])NCCNC(=S)[S-].S=C([S-])NCCNC(=S)[S-].[Mn+2].[Zn+2] | inactive | 
64 | CC(C)(CO)C(O)C(=O)NCCCO (stereo not drawn) | inactive | 
65 | CC(C)C1=CC2=CC[C@@H]3[C@](C)(CCC[C@@]3(C)C(=O)O)[C@H]2CC1 | inactive | 
66 | CCc1cccc(CC)c1NC(=O)C(=O)O | inactive | 
67 | CCN(CC)C(=O)N1CCN(C)CC1 | inactive | 
68 | CCCCCCCCO | inactive | 
69 | CC/C=C\CCOC(C)=O | inactive | 
70 | Cn1ccc2cc3c(cc21)CCN3C(=O)Nc1cccnc1 |  | 3% [at 18.9 µM] (inactive)
71 | C/C=C/C(=O)CCCC | inactive | 
72 | O=C(O)CN(CC(=O)O)CC(=O)O | inactive | 
73 | CC(=O)OC(C)C[N+](C)(C)C (stereo not drawn) | inactive | 
74 | O=C(O)CN(CCN(CC(=O)O)CC(=O)O)CCN(CC(=O)O)CC(=O)O |  | 3.54% [at 18.9 µM] (inactive)
75 | C=CCOC(=O)/C=C\C(=O)OCC=C | inactive | 
76 | CN(C)CCN1CCOCC1 | inactive | 
77 | CC(C)=CCCC(C)CCO (stereo not drawn) | inactive | 
78 | Cc1ccnc2ccccc12 | inactive | 
